The text below walks through data of PubChem BioAssay AID1285 (Columbia University Molecular Screening Center, 2008).

Among all 190,000 compounds or so, about 1,600 (0.84%) were called active. The sample holds actives, similar compounds and a random draw of the others, so the mix is not that of the screen.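 Rule for the calls: active = inhibition above a set limit, derived from the sample mean plus 3 SD (cut at about 45% in these data); inconclusive = one replicate passes the limit while the other fails; inactive = the rest.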

The test can be described thus: APP 5'UTR translational reporter suppression – APP 5'UTR luciferase, SH-SY5Y cells, primary screen (AID 1285). The conditions noted are these: SH-SY5Y APP 5'UTR-luciferase reporter, luminescence; at 2 µM; active compounds read high.
Take `O=C(Nc1ccccc1Cl)/C(Cl)=C(\Cl)S(=O)c1ccccc1` (centres undefined): the inhibition was 93.8% (active).
Next, `O=C(NCCCN1CCOCC1)c1ccc([N+](=O)[O-])cc1[N+](=O)[O-]`: -18.1% (inactive).
With `O=C(COC(=O)c1cc(-c2cccs2)nn1-c1ccccc1)Nc1cc([N+](=O)[O-])ccc1Cl` the figure was -13.5% (inactive); with `O=C(Cc1cccs1)N(CC1CCCO1)C1(C(=O)NC2CCCCC2)CCCCC1` (centres undefined), -11.4% (inactive); with `CCO/C=C1\C(=O)N(c2ccc(OCC)cc2)C(=O)c2ccccc21`, -6.3% (inactive).
With `O=C(COc1ccc(NC(=O)c2ccccc2[N+](=O)[O-])cc1)c1ccc(F)cc1`, the inhibition was -3.2% (inactive).
Next, `CCOc1ccc(N2CC(C(=O)NCCN3C(=O)S/C(=C\c4cccnc4)C3=O)CC2=O)cc1` (centres undefined): -6% (inactive); `CC(=O)Nc1cccc([N+](=O)[O-])c1`: -68.1% (inactive).
Next, `Nc1nnc(SCC(=O)OCc2ccc(Cl)c(Cl)c2)s1`: 86.8% (active); `O=[N+]([O-])c1cccc(Nc2c3ccccc3nc3ccccc23)c1`: 0.1% (inactive); `C[C@@H]1C[C@@H]2O[C@H]2/C=C\C=C\C(=O)Cc2c(Cl)c(O)cc(O)c2C(=O)O1`: 95% (active).
Next, `Cc1ccc(CCN2CC(C(=O)O)CC2=O)cc1` (centres undefined): -6.2% (inactive).
For `CCOC(=O)N1CCN(C(=O)COc2ccc(Br)cc2)CC1`, the inhibition was -13.6% (inactive).
With `COc1ccc(/C=N/Nc2nc3ccccc3c(=O)[nH]2)cc1` the figure was -92.9% (inactive); with `CCOC(=O)N1CCN(S(=O)(=O)c2ccc(C(=O)Nc3ccc(F)cc3F)cc2)CC1`, 92.2% (active).
With `CC(=O)N1CCN(S(=O)(=O)c2cccc(C(=O)NC3CCC(C)CC3)c2)CC1` (centres undefined) the figure was 2.6% (inactive); with `O=C(CC1SC(=Nc2ccccc2F)N(CCN2CCOCC2)C1=O)Nc1ccc(F)cc1F` (centres undefined), -19.1% (inactive); with `O=C(NC(=S)Nc1ccc2oc(=O)ccc2c1)c1ccc(-c2cccc(Cl)c2Cl)o1`, 2.2% (inactive).
`Cc1cccc(N2C(=O)SC(SC(=Nc3ccccc3)Nc3ccccc3)C2=O)c1` (centres undefined): the inhibition is -14.2% (inactive).
Next, `COc1ccc(S(=O)(=O)N2CN(CCc3ccc(OC)c(OC)c3)c3nc4ccccc4nc32)cc1`: -3.7% (inactive).
Consider `O=C1CCCc2c1nc(-c1cccc(Cl)c1)n2O`, for which the inhibition was 94.3% (active).
Take `C=CCc1ccc(OCC(O)CN2CCN(Cc3ccccc3)CC2)c(OC)c1` (centres undefined): the inhibition was -8.6% (inactive).
With `CCOC(=O)C1=C(c2ccc(OC)cc2)C(=O)c2ccccc2C1=O` the figure was 59.6% (active).
Next, `COc1cccc(CNCCc2c[nH]c3ccccc23)c1OCc1ccccc1F`: -3.5% (inactive).
With `CC(=O)N1c2ccccc2N(Cc2ccc([N+](=O)[O-])cc2)C(=O)C1(C)C` the figure was -12.9% (inactive); with `COc1ccc(OC)c(Cc2nnc(CCC(=O)NC3CCCC3)o2)c1`, -10.4% (inactive); with `COc1ccc(O)c(C(=O)c2cnc3c(c2)c(-c2ccc(F)cc2)c(C#N)c(=O)n3C)c1`, -3.8% (inactive).
In the case of `Cc1nc2ccc(C(=O)O)cc2[nH]1`, the inhibition is 4.6% (inactive).
Next, `CCOc1ncccc1C(=O)OCC(=O)NC1CC1`: 17% (inactive).

By inhibition is commonly meant the relative decrease from the control value, in per cent.
